Data from PubChem BioAssay AID1347146 (National Center for Advancing Translational Sciences (NCATS), 2019).
Records with an inconclusive call do not appear. Values without a mark were called inactive. Active and inactive are the calls of the source. Calls come from the whole dose curve; as a rule, active = well fitted inhibition curve with a large enough effect; inconclusive = small, poorly fitted or top-dose-only effect; inactive = no such curve, though single readings can be large or run the other way.

Each compound was assayed against Nicotinamide N-methyltransferase (Homo sapiens) (UniProt P40261) (assay: qHTS Assay for Inhibitors of N-terminal methyltransferase 1 (NTMT1): NNMT MTaseGlo counterscreen assay). Settings: NNMT enzyme, MTase-Glo luminescence counterscreen; series mostly up to 57.1 µM; activity change, negative = inhibition: at the top concentration.
Method in brief: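 Luminescent MTase-Glo read-out of SAH from nicotinamide methylation: 1 µM nicotinamide, 100 µM SAM, 125 nM NNMT, 30 min RT after ~15 min compound preincubation. Values normalized to no-enzyme/DMSO controls, Hill-fitted.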
Potency is the fitted concentration of half-maximal effect.
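Throughout, for activity change, negative = inhibition: plate controls were DMSO without inhibitor for no effect and no-enzyme control for full effect.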

Sequence of Nicotinamide N-methyltransferase (Homo sapiens) (P40261 whole entry, looked up): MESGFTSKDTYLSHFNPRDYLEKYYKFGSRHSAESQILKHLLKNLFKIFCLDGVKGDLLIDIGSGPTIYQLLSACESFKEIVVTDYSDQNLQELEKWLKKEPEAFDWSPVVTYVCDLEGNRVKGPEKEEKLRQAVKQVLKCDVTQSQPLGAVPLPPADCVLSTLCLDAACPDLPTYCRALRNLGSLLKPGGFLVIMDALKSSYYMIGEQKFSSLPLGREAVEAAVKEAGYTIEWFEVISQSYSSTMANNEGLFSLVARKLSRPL

Structure (SMILES)	Potency	activity change, negative = inhibition
CC(C)(C)c1ccc(S(=O)(=O)/C=C\C#N)cc1	11.2 µM (active)	–
C=Cc1c(C)c2cc3[nH]c(cc4nc(cc5nc(cc1[nH]2)C(C)=C5CCC(=O)O)C(CCC(=O)O)=C4C)c(C)c3C=C	–	-14.1%
NC[C@@H]1O[C@H](C23CC4CC(CC(C4)C2)C3)Cc2c1ccc(O)c2O	–	-13.5%
C=CCN1CCc2c(cc(O)c(O)c2Cl)C(c2ccccc2)C1 (stereo unspecified)	–	-10.9%
Nc1nc2ccc(Cl)cc2c2nc(-c3ccco3)nn12	–	-8.24%
Cn1ncc(S(=O)(=O)Cc2ccccc2)c(Br)c1=O	–	-13.1%
CN1CCN(CCCN2c3ccccc3Sc3ccc(Cl)cc32)CC1	–	-16.6%
CCN1C(=O)C=CC1=O	–	-5.26%
OC[C@H]1O[C@H](n2cnc3c(N[C@H]4CCC[C@@H]4O)ncnc32)[C@H](O)[C@@H]1O	–	2.19%
CC(C)=CCNc1ncnc2c1ncn2[C@@H]1O[C@H](CO)[C@@H](O)[C@H]1O	–	130%
COc1cc2nc(N3CCCN(C)CC3)nc(NC3CCNCC3)c2cc1OC	–	-5.53%
Cc1cc2nc3c(=O)[nH]c(=O)nc-3n(C[C@H](O)[C@H](O)[C@H](O)COP(=O)(O)OP(=O)(O)OC[C@H]3O[C@@H](n4cnc5c(N)ncnc54)[C@H](O)[C@H]3O)c2cc1C	–	162% [at 28.5 µM]
COc1cc2nc(N3CCCN(C)CC3)nc(NC3CCN(Cc4ccccc4)CC3)c2cc1OC	–	-0.648%
CC(C)COCC(CN(Cc1ccccc1)c1ccccc1)N1CCCC1 (stereo unspecified)	–	-7.75%
COc1ccccc1N1CCN(CCN2C(=O)CC3(CCCC3)CC2=O)CC1	–	-10.2%
[N-]=[N+]=Nc1nc2c(N)ncnc2n1C1OC(CO)C(O)C1O (stereo unspecified)	–	-19.6%
COc1cc2c(NC3CCN(C)CC3)nc(N3CCCCC3)nc2cc1OCCCN(C)C	–	-16.6%
CC[N+](CC)(CC)CCOc1cccc(OCC[N+](CC)(CC)CC)c1OCC[N+](CC)(CC)CC	–	-11.5%
CCNC(=O)[C@H]1O[C@H](n2cnc3c(N)nc(NCCc4ccc(CCC(=O)O)cc4)nc32)[C@@H](O)[C@@H]1O	–	-13.3%
COC(=O)[C@@H]1[C@H]2C[C@H]3c4[nH]c5ccccc5c4CCN3C[C@@H]2CC[C@@H]1O	–	-4.61%
OCCN1CCN(CC/C=C2/c3ccccc3Sc3ccc(C(F)(F)F)cc32)CC1	–	-10.3%
